Shown is part of a subset that was picked to be rich in hits.
FECH inh = blocks human mitochondrial ferrochelatase activity; purified FECH, Ni-mesoporphyrin absorbance 550 nm; actives 3.3% (n = 20,000); AID 1671448; calls only at 10 µM (by protocol);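 active means enzyme reaction rate more than 3 SD below the solvent-only control wells on the same plate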;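 further: lower slope than DMSO wells means FECH inhibition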
Target sequence (P22830 whole entry, looked up): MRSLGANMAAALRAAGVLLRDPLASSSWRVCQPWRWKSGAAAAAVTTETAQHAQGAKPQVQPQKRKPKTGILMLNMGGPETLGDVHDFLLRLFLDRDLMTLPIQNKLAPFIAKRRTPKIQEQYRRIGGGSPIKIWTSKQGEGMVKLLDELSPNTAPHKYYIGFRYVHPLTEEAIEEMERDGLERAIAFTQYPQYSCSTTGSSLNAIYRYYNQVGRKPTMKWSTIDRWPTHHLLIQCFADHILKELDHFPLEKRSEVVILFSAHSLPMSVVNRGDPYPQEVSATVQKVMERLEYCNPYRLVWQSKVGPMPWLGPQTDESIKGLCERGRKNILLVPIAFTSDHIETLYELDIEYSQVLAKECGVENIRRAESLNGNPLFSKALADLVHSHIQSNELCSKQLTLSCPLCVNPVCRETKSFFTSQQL
Each line names hits and unclear results; the compound was inactive in the other large screens.

CCc1nc(CN2CCC(CNC(=O)C3CCCCC3)C2)c(C)[nH]1 (stereo not given)	none
COc1ccc(OC)c(Nc2nc(NC3CCCC3)nc3c2cnn3-c2ccccc2)c1	none
Cc1cccc(CN2CCCN(CC(=O)NC3CCCC3)S2(=O)=O)c1	none
Cc1ccccc1-c1nc2nc(CNc3ccc(Br)cc3)cc(=O)n2[nH]1	FECH inh active
C=C(C)COc1ccc(C(=O)NC(C)Cc2cnccn2)cc1 (stereo not given)	FECH inh active
Cc1ccc(C2=CC(c3ccccc3Cl)n3nc(NS(=O)(=O)c4ccccc4)nc3N2)cc1 (stereo not given)	FECH inh active
COc1ccc(NC(=O)CN2CCN(Cc3cccc(C)c3)S2(=O)=O)cc1	FECH inh active
COc1ccc(C(=O)CCC(=O)N2C[C@H]3C[C@H](O)[C@@H](O)C[C@H]3C2)cc1	none
CCC(C)S(=O)(=O)N1CCn2nc(C(=O)OC)cc2C1 (stereo not given)	none
Cc1ccc(CN2CCN(C(=O)c3n[nH]c4c3CCC4)C(C)C2=O)cc1 (stereo not given)	none
CCSc1ccccc1C(=O)Nc1cc(C)nn1-c1ncnc2c1cnn2-c1ccc(Cl)cc1	none
Cc1cccc(CN2CCN(CC(=O)Nc3c(C)cc(C)cc3C)S2(=O)=O)c1	none
CCc1ccc2c(c1)-c1ccccc1S(=O)(=O)N2CC(=O)N1CCN(CC)CC1	FECH inh active
COc1ccc(C(=O)C2CCCN(CC(=O)Nc3cnn(C)c3)C2)cc1F (stereo not given)	none
c1ccc(CCCCc2nc(C3CC3)n[nH]2)cc1	none
COc1ccc(N2C(=O)CCS2(=O)=O)cc1S(=O)(=O)Nc1cc(C)ccc1C	none
Cc1ccc(CN2CCCN(Cc3ccc(F)cc3Cl)S2(=O)=O)cc1	none
COc1ccc2cc(C3CN(C(=O)c4cn5ccsc5n4)CCO3)ccc2c1 (stereo not given)	none
Cc1nc(CN2CCC(c3cc(C(C)C)n[nH]3)CC2)c2ccccn12	none
Cc1ccc(C2=CC(c3ccc(F)cc3)n3nc(NS(C)(=O)=O)nc3N2)cc1 (stereo not given)	none
CCc1ccccc1NS(=O)(=O)c1cc(C(=O)N2CCCC2)cs1	none
CC(C)Cn1c(CNS(=O)(=O)c2cccc(Cl)c2)nc2cccnc21	none
Cc1ccc(S(=O)(=O)NCc2nc3cccnc3n2C)c(C)c1	none
Cc1ccc(CN2CCCN(CC(=O)Nc3ccc(C)cc3C)S2(=O)=O)cc1	none
CCn1cc(-c2c(-c3ccccc3)ncn2CC(O)Cc2ccccc2)c(C)n1 (stereo not given)	none
Cc1ccc(Cc2nc3nc4c(c(=O)n3[nH]2)CCCC4)cc1	none
CCN(CC)c1nc(Nc2cccc(OC)c2)c2cnn(-c3ccccc3)c2n1	none
COc1ccccc1C(=O)Nc1cc(C)nn1-c1ncnc2c1cnn2-c1cccc(C)c1C	none
Cc1ccc(-c2coc(-c3cccc(N(S(C)(=O)=O)S(C)(=O)=O)c3)n2)cc1	none
Cc1ccc(-c2nc3cccnc3n2CCNS(=O)(=O)c2ccc(NC(=O)CC(C)C)cc2)cc1	none
CC(C)Cc1ccc(S(=O)(=O)Nc2cnc(N(C)Cc3ccccc3)c(C(=O)O)c2)cc1	none
CC(C)Cn1c(CN2CCC(N)(C(=O)O)C2)nc2ccccc21 (stereo not given)	none
Cc1noc(C)c1S(=O)(=O)NCc1nc2cccnc2n1C1CCCC1	none
O=C(O)c1cc2n(n1)CCN(Cc1cn[nH]c1C1CCCCC1)C2	none
Cc1cc(C)c(NC(=O)CN2CCCN(Cc3ccccc3)S2(=O)=O)c(C)c1	none
Cc1ccc(-c2nc3cccnc3n2CCNS(=O)(=O)c2ccc(Br)s2)cc1	none
CNc1ncc(CN(C)C(=O)C2(Oc3ccc(C)cc3)CCNCC2)cn1	none
COc1ccc(Nc2nc(NCCO)nc3c2cnn3-c2ccccc2)cc1	none
O=C1C[C@H]2CC[C@@H](CN1)N2C(=O)c1ccccc1N1CCC(=O)NC1=O	none
Cn1c(CCc2cccc(NC(=O)C3CCN(S(=O)(=O)N4CCCC4)CC3)c2)nc2ccccc21	FECH inh active
Cc1ccc(C)c(NS(=O)(=O)c2cc(N3C(=O)CCS3(=O)=O)ccc2C)c1	none
CC(Cc1cnccn1)NC(=O)c1cc(-c2ccccc2)nn1C (stereo not given)	none
Cc1ccc(S(=O)(=O)NCCn2c(C(F)(F)F)nc3cccnc32)cc1Cl	none
COc1ccc(NC(=O)CCc2c(C)nn(-c3cc(N4CCCC4)ncn3)c2C)c(OC)c1	none
COc1ccc(NC(=O)CN2CCN(Cc3ccccc3C)S2(=O)=O)cc1OC	FECH inh active
CC(C)Cc1ccc(S(=O)(=O)NCc2nc3cccnc3n2C)cc1	none
Cc1ccc(NCc2cc(=O)n3[nH]c(NCc4ccc(F)cc4)nc3n2)cc1Cl	none
O=c1cc(CNc2cccc(C(F)(F)F)c2)nc2nc(NCc3ccc(Cl)cc3)[nH]n12	none
COc1ccc(NC(=O)CN2CCN(Cc3ccccc3Cl)S2(=O)=O)cc1OC	none
c1ccc(CCc2nc(C34CC5CC(C3)CC(n3cncn3)(C5)C4)n[nH]2)cc1	none
CCN1C(SCC(=O)Nc2ccc(F)c(Cl)c2)=NS(=O)(=O)c2ccccc21	FECH inh active
COCC(=O)Nc1cccc(-n2ccc(-c3cccnc3)n2)c1	none
CCOc1ccc2nc(NC(=O)C3CCCN3S(=O)(=O)c3cc(C(=O)OC)n(C)c3)sc2c1 (stereo not given)	none
CCOC(=O)N1CCC(NCCSc2cn[nH]n2)CC1	none
CC1CNC(=O)CCN1Cc1cn[nH]c1-c1ccc(F)cc1 (stereo not given)	none
COc1ccccc1NS(=O)(=O)c1cc(N2C(=O)CCS2(=O)=O)ccc1C	none
CC(=O)Nc1ccc(S(=O)(=O)NCc2nc3cccnc3n2C)cc1	none
Cc1ccc(-c2nc3cccnc3n2CCNS(=O)(=O)c2ccc(F)cc2)cc1	none
Cc1cccc(CN2CCN(CC(=O)Nc3cc(C)ccc3C)S2(=O)=O)c1	FECH inh active
CC(C)(O)c1cn(C2CCN(C(=O)c3cccc4c(Cl)cccc34)CC2)nn1	none
CCN(CC)C1CCN(C(=O)CCC(=O)NC2CCCCCCC2)C1 (stereo not given)	FECH inh active
Cc1ccc(Nc2nc(N3CCC(C)CC3)nc3c2cnn3-c2ccccc2)cc1	none
COc1ccccc1NCc1cc(=O)n2[nH]c(-c3ccccc3C)nc2n1	none
CCOc1c(N2CCN(c3cccc(Cl)c3)CC2)c(=O)c1=O	none
COc1ccc(Nc2cc(C)nc(Nc3ccc(NC(=O)c4ccccc4OC)cc3)n2)cc1	FECH inh active
Cc1ccc(C(=O)NCC2CCCN(C(=O)C3CC3)C2)cn1 (stereo not given)	none
COc1ccc(S(=O)(=O)NCc2nc3cccnc3n2C2CC2)cc1	FECH inh active
COc1ccc(-c2nc(CN(C)Cc3cnc(N)nc3)c(C)o2)c(C)c1C	none
Cc1ccc(N2C(=O)N(Cc3ccc(C(C)(C)C)cc3)c3ccccc3S2(=O)=O)c(C)c1	none
COc1ccc(Cn2c(CNC(=O)c3ccc([N+](=O)[O-])cc3)nc3cccnc32)cc1	none
CC(C)c1ccc2c(c1)-c1ccccc1S(=O)(=O)N2CC(=O)Nc1cccc(F)c1	FECH inh active
COCCNc1nc(Nc2ccc(C)c(C)c2)c2cnn(-c3ccccc3)c2n1	none
Cc1cc(Nc2ccc(OC(=O)c3ccc(C)c(C)c3)cc2)n2nc(-c3cccnc3)nc2n1	none
Cc1nc2nc(C3CC3)[nH]n2c(=O)c1NC(=O)Nc1ccc(Cl)cc1	none
CCc1ccc2c(c1)-c1ccccc1S(=O)(=O)N2CC(=O)N1CCN(C)CC1	FECH inh active
Cc1ccc(CN2CCCN(CC(=O)Nc3c(C)cc(C)cc3C)S2(=O)=O)cc1	FECH inh active
COc1ccc(-c2cc(=O)[nH]c(SCc3nc(-c4ccc(OC(C)C)cc4)oc3C)n2)cc1	none
CCOc1ccc(Nc2nc(N3CCOCC3)nc3c2cnn3-c2ccccc2)cc1	none
CCn1c(CNS(=O)(=O)c2ccc(Cl)cc2)nc2cccnc21	none

Screening results: PubChem, Corson Lab, School of Medicine, Indiana University
